The target in assay [1] is Bile acid receptor (Homo sapiens) (UniProt Q96RI1). As to the kind of experiment: ATG_IR1_CIS: Attagene CIS-FACTORIAL HepG2 Assay for human Nuclear Receptor Subfamily 1 Group H Member 4 (NR1H4), IR1 submotif (AID 2282946). To be noted: IR1 reporter transcription, actives raise or lower the signal. The essentials:
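HepG2 cells transiently transfected with multiple cis-promoter-driven reporter units to measure endogenous transcription factor activity; 24 h exposure. Reporter mRNA read by RT-PCR, FAM labelling, HpaI digestion and capillary electrophoresis. Bidirectional fit versus DMSO.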

Assay [2] is described as follows: ATG_GRE_CIS: Attagene CIS-FACTORIAL HepG2 Assay for human Glucocorticoid Response Elements (GRE) (AID 2282947). To be noted: HepG2 GRE cis-reporter, Attagene multiplex mRNA; actives raise or lower the signal. The essentials: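 Transiently transfected HepG2 cells carrying GRE cis-reporter units (endogenous TF activity) dosed 24 h; reporter mRNA quantified by RT-PCR, 6-FAM labelling, HpaI digestion and capillary electrophoresis. Bidirectional fit versus DMSO baseline.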

A short description of assay [3]: ATG_ISRE_CIS: Attagene CIS-FACTORIAL HepG2 Assay for human Interferon Regulatory Factor 1 (IRF1) binding to an Interferon-Stimulated Response Element (ISRE) (AID 2282948). To be noted: HepG2 ISRE cis-reporter (Attagene), mRNA transcription readout; actives raise or lower the signal. The essentials: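 Quantitation relies on labelled RT-PCR fragments separated by capillary electrophoresis. Human HepG2 cells bearing cis-promoter reporter constructs were treated 24 h; DMSO served as baseline for bidirectional fitting.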

Assay [4] can be described thus: ATG_M_32_CIS: Attagene CIS-FACTORIAL HepG2 Assay for M32 Transcription Factor (Internal Marker) (AID 2282949).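 Also: background control marker of the multiplexed CIS panel rather than a real target.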 To be noted: HepG2 Attagene cis-factorial M32 reporter, mRNA; actives raise or lower the signal. The essentials:
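Fluorescent capillary electrophoresis peaks of HpaI-digested, FAM-labelled RT-PCR reporter products give the signal. Source: transiently transfected human liver HepG2 cells, 24 h after chemical dosing; bidirectional fitting against DMSO.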

Assay [5] in a line: ATG_M_06_CIS: Attagene CIS-FACTORIAL HepG2 Assay for M06 Transcription Factor (Internal Marker) (AID 2282950). The settings on record: HepG2 Attagene CIS-FACTORIAL M06 internal marker reporter; actives raise or lower the signal. The essentials:
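Internal background marker within multiplexed cis-reporter HepG2 system. Cells transiently transfected, dosed 24 h; reporter mRNA measured by RT-PCR, HpaI digestion and capillary electrophoresis. Bidirectional fit relative to DMSO.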

For assay [6], the target named is Hypoxia-inducible factor 1-alpha (Homo sapiens) (UniProt Q16665). As to the kind of experiment: ATG_HIF1a_CIS: Attagene CIS-FACTORIAL HepG2 Assay for human Hypoxia Inducible Factor 1 (HIF1A) (AID 2282951). The settings on record: HepG2 Attagene cis-factorial HIF1a reporter transcription; actives raise or lower the signal. The essentials:
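HepG2 cells transiently transfected with multiple cis-regulated reporter transcription units measure endogenous transcription factor activity. After 24 h exposure, reporter mRNA is quantified by RT-PCR with 6-FAM labelling, HpaI digestion and capillary electrophoresis. Bidirectional fitting against DMSO.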

Assay [7] addresses Hepatocyte nuclear factor 6 (Homo sapiens) (UniProt Q9UBC0). As to the kind of experiment: ATG_HNF6_CIS: Attagene CIS-FACTORIAL HepG2 Assay for human Hepatocyte Nuclear Factor 6 (HNF6) (AID 2282952). The settings on record: HepG2 Attagene cis-factorial HNF6 reporter transcription; actives raise or lower the signal. The essentials: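 HepG2 cells transiently transfected with cis-element-driven multiplexed reporter units measuring endogenous transcription factor activity. After 24 h exposure, reporter mRNA quantified by RT-PCR, FAM-labelled fragments and capillary electrophoresis; bidirectional fitting versus DMSO.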

In assay [8] the target is Heat shock factor protein 1 (Homo sapiens) (UniProt Q00613). As to the kind of experiment: ATG_HSE_CIS: Attagene CIS-FACTORIAL HepG2 Assay for human Heat Shock Transcription Factor 1 (HSE) (AID 2282953). To be noted: HepG2 HSE cis-reporter, Attagene RNA transcription; actives raise or lower the signal. The essentials:
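HepG2 cells transfected with cis-promoter reporter units sensing endogenous transcription factor activity; reporter mRNA quantified 24 h post-dose by RT-PCR and capillary electrophoresis of 6-FAM-labelled products. Bidirectional fitting against DMSO.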

Assay [9] can be described thus: ATG_MRE_CIS: Attagene CIS-FACTORIAL HepG2 Assay for human Metal Responsive Element (MRE) (AID 2282954). The settings on record: HepG2 MRE cis-reporter transcription, Attagene multiplex; actives raise or lower the signal. The essentials: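 HepG2 cells transiently transfected with cis-element-driven reporter units; mRNA measured 24 h after dosing. Reporter transcripts quantified by RT-PCR, FAM labelling, HpaI digestion and capillary electrophoresis; bidirectional fit versus DMSO.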

The target of assay [10] is Paired box protein Pax-6 (Homo sapiens) (UniProt P26367). As to the kind of experiment: ATG_Pax6_CIS: Attagene CIS-FACTORIAL HepG2 Assay for human Paired Box 6 (PAX6) (AID 2282956). To be noted: HepG2 CIS-FACTORIAL PAX6 reporter transcription, RNA readout; actives raise or lower the signal. The essentials: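 After twenty-four hours of chemical exposure, transfected HepG2 cells are harvested for RNA. Cis-promoter reporter transcripts are amplified, fluorescently labelled and sized by capillary electrophoresis, with gain and loss of signal scored against DMSO.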
Sequence of Paired box protein Pax-6 (Homo sapiens) (P26367 whole entry, looked up): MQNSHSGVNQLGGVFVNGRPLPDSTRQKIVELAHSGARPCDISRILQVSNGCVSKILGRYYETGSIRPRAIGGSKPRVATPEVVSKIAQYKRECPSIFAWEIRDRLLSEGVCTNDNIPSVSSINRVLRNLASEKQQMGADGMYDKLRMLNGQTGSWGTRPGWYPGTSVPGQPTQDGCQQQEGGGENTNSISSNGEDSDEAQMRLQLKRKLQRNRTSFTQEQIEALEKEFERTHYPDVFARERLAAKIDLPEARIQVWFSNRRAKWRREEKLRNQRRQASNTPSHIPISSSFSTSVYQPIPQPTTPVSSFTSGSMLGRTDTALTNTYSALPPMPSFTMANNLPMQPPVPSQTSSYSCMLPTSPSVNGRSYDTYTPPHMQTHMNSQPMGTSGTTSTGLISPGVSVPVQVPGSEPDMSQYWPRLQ

Assay [11] is described as follows: ATG_PXRE_CIS: Attagene CIS-FACTORIAL HepG2 Assay for human Pregnane X Receptor Element (PXRE) (AID 2282957). To be noted: HepG2 Attagene CIS-FACTORIAL PXRE reporter, mRNA; actives raise or lower the signal. The essentials: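 HepG2 cells transiently transfected with cis-element-driven multiplexed reporter units; after 24 h chemical exposure, reporter mRNA measured by RT-PCR, 6-FAM labelling, HpaI digestion and capillary electrophoresis. Bidirectional fitting relative to DMSO.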

A short description of assay [12]: ATG_PPRE_CIS: Attagene CIS-FACTORIAL HepG2 Assay for human Peroxisome Proliferator-activated Response Element (PPRE) (AID 2282958). To be noted: HepG2 PPRE cis-element reporter, Attagene transcription factor profiling; actives raise or lower the signal. The essentials:
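HepG2 cells are transiently transfected with multiplexed cis-promoter reporter units to report endogenous PPAR activity. After 24 h dosing, reporter mRNA is read by RT-PCR and capillary electrophoresis. Fitting is bidirectional against DMSO.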

The nature of assay [13]: ATG_RORE_CIS: Attagene CIS-FACTORIAL HepG2 Assay for human RAR-related Orphan Receptor Element (RORE) (AID 2282959). To be noted: HepG2 Attagene cis-factorial RORE reporter, mRNA; actives raise or lower the signal. The essentials:
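HepG2 cells carrying transiently transfected cis-regulated reporter units; RORE-driven reporter mRNA quantified 24 h post-dosing by RT-PCR, 6-FAM primer extension, HpaI digestion and capillary electrophoresis. Bidirectional fit versus DMSO.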

Assay [14] is described as follows: ATG_Sox_CIS: Attagene CIS-FACTORIAL HepG2 Assay for human SRY-box transcription factor (SOX) (AID 2282960). The settings on record: HepG2 Attagene cis-factorial SOX reporter, mRNA; actives raise or lower the signal. The essentials:
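HepG2 cells transiently transfected with multiple cis-regulated reporter units, then dosed for 24 h. Reporter mRNA quantified by RT-PCR, fluorescent labelling, HpaI digestion and capillary electrophoresis; bidirectional fit versus DMSO.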

The target of assay [15] is Transcription factor Sp1 (Homo sapiens) (UniProt P08047). As to the kind of experiment: ATG_Sp1_CIS: Attagene CIS-FACTORIAL HepG2 Assay for human Specificity Protein 1 (Sp1) (AID 2282961). To be noted: HepG2 Sp1 cis-reporter transcription, actives raise or lower the signal. The essentials:
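HepG2 cells transiently transfected with multiplexed cis-regulated reporter constructs, chemical exposure 24 h. Reporter mRNA quantified by RT-PCR with capillary electrophoresis; bidirectional fit relative to DMSO.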

Assay [16] is described as follows: ATG_SREBP_CIS: Attagene CIS-FACTORIAL HepG2 Assay for human Sterol Regulatory Element Binding (SREBP) (AID 2282962). The settings on record: HepG2 Attagene cis-factorial SREBP reporter, mRNA; actives raise or lower the signal. The essentials: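 Twenty-four hours after chemical dosing of transfected HepG2 cultures, reporter RNA was converted to cDNA, amplified, end-labelled with 6-FAM and resolved by capillary electrophoresis. Responses were fitted relative to DMSO.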

The target of assay [17] is Signal transducer and activator of transcription 3 (Homo sapiens) (UniProt P40763). As to the kind of experiment: ATG_STAT3_CIS: Attagene CIS-FACTORIAL HepG2 Assay for human Signal Transducer and Activator of Transcription 3 (STAT3) (AID 2282963). To be noted: HepG2, Attagene cis-factorial STAT3 reporter transcription; actives raise or lower the signal. The essentials: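 HepG2 cells transiently transfected with multiple cis-element-driven reporter units report endogenous transcription factor activity. After 24 h compound exposure, reporter mRNA is measured by RT-PCR, 6-FAM labelling, HpaI digestion and capillary electrophoresis. Fitted bidirectionally versus DMSO.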
Sequence of Signal transducer and activator of transcription 3 (Homo sapiens) (P40763 whole entry, looked up): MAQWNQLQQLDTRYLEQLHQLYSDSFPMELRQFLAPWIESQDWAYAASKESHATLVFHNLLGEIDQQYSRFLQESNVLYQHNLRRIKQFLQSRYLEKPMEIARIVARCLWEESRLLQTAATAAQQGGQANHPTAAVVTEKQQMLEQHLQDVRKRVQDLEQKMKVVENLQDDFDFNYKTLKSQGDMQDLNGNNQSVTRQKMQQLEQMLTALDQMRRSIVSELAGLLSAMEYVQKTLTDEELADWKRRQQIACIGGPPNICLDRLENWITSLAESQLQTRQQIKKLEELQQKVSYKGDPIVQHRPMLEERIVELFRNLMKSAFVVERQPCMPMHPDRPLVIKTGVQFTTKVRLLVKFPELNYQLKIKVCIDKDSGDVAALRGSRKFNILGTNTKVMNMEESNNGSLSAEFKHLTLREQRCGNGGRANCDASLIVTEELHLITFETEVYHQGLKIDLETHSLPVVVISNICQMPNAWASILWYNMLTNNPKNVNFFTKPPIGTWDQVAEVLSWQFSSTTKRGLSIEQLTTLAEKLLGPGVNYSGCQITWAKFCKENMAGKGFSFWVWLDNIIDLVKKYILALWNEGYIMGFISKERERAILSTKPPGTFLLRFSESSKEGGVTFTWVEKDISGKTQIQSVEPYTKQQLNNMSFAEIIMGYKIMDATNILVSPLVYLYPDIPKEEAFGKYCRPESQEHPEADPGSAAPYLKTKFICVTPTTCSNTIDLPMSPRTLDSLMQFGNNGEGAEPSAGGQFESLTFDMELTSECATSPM

Assay [18] is described as follows: ATG_TA_CIS: Attagene CIS-FACTORIAL HepG2 Assay for human TA Basal Promoter (AID 2282964). To be noted: HepG2 Attagene CIS-factorial TA basal promoter reporter; actives raise or lower the signal. The essentials:
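HepG2 cells transiently transfected with multiple reporter units under cis promoter elements, reporting endogenous transcription factor activity; this endpoint tracks the TA basal promoter as background control. Reporter mRNA after 24 h dosing measured by RT-PCR/capillary electrophoresis; bidirectional fits versus DMSO.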

Assay [19] in a line: ATG_TCF_b_cat_CIS: Attagene CIS-FACTORIAL HepG2 Assay for human T-Cell-Factor with beta-catenin (TCF/b-cat) (AID 2282965). The settings on record: HepG2 TCF/beta-catenin cis-reporter transcription, actives raise or lower the signal. The essentials:
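HepG2, transient MRTU transfection, cis-element-driven reporters (endogenous TFs). 24 h compound exposure. Readout: reporter mRNA by RT-PCR + 6-FAM primer extension, HpaI digest, capillary electrophoresis. Gain/loss fit vs DMSO baseline.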

A short description of assay [20]: ATG_PBREM_CIS: Attagene CIS-FACTORIAL HepG2 Assay for human Phenobarbital-responsive Enhancer Module (PBREM) (AID 2282955). The settings on record: HepG2 PBREM cis-reporter, Attagene multiplexed transcription; actives raise or lower the signal. The essentials: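 HepG2 cells transiently transfected with multiple cis-regulated reporter units measure endogenous transcription factor activity; 24 h compound exposure. Reporter mRNA quantified by RT-PCR, fluorescent labelling, HpaI digestion and capillary electrophoresis; bidirectional fit versus DMSO.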

Each structure is given as a SMILES string. Activity calls are given as the source filed them. The calls were made as follows: active = hit-call score of the fitted dose curve at least 0.9, where 1 is the maximum; inactive = score below 0.9.

Sequence of Hypoxia-inducible factor 1-alpha (Homo sapiens) (Q16665 whole entry, looked up): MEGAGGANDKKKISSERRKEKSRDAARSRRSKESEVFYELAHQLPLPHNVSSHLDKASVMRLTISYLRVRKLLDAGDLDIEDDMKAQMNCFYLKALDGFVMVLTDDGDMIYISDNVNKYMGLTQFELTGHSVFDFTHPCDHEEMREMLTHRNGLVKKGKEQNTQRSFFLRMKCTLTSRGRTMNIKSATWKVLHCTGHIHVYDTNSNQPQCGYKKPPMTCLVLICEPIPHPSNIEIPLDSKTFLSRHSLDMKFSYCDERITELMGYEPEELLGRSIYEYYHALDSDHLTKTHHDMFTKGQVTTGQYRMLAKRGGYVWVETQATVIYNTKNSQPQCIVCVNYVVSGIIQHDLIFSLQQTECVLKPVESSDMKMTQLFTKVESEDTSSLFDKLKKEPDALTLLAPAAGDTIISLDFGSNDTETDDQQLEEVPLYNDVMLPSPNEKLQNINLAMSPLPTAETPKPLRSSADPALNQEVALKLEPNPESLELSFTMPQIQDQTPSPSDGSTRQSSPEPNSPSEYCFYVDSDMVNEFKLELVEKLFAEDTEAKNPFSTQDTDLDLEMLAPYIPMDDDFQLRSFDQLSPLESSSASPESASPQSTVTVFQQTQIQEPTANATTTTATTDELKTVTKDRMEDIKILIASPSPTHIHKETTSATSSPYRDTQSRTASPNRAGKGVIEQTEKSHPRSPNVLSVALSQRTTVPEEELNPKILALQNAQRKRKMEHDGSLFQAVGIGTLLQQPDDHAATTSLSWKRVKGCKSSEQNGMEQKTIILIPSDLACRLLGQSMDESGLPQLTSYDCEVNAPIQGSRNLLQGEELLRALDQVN
Sequence of Hepatocyte nuclear factor 6 (Homo sapiens) (Q9UBC0 whole entry, looked up, the tested form may be a part): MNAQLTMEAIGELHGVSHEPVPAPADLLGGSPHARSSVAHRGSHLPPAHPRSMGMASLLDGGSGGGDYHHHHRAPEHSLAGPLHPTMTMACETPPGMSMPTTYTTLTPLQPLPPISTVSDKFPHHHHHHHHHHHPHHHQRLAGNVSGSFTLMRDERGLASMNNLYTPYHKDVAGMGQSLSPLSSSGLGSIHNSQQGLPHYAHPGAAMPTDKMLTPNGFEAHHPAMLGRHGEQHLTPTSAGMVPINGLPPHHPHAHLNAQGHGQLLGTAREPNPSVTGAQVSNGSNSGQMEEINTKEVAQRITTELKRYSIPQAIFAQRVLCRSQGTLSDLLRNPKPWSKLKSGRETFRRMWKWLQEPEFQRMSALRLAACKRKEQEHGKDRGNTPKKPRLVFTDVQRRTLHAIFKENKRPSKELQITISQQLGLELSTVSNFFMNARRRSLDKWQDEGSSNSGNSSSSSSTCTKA
Sequence of Heat shock factor protein 1 (Homo sapiens) (Q00613 whole entry, looked up): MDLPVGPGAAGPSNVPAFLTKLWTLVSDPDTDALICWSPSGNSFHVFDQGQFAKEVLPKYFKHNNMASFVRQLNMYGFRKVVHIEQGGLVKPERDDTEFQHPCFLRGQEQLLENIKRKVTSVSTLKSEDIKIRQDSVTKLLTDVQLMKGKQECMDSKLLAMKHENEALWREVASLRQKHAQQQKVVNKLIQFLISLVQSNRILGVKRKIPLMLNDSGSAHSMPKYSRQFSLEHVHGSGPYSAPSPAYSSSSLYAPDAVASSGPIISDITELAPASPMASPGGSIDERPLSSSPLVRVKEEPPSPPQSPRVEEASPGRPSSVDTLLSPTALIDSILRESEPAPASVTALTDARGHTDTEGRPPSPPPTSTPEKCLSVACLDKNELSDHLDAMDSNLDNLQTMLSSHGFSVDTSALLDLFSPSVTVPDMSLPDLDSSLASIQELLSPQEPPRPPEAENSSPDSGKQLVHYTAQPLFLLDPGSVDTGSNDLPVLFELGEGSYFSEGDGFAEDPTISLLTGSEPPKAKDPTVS
Sequence of Bile acid receptor (Homo sapiens) (Q96RI1 whole entry, looked up): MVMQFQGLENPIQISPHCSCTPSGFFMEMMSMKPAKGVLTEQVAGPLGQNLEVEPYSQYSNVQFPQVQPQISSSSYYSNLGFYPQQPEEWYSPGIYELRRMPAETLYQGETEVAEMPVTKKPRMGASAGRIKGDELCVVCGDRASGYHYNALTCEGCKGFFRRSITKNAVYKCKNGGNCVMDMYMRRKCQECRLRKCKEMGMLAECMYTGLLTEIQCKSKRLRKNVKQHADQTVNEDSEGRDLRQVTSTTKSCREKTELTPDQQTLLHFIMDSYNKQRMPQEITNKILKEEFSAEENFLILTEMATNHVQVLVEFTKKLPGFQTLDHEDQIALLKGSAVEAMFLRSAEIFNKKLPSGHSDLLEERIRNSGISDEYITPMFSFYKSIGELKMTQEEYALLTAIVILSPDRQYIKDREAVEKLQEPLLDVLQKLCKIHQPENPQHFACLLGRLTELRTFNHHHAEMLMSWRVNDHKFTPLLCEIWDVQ
Sequence of Transcription factor Sp1 (Homo sapiens) (P08047 whole entry, looked up): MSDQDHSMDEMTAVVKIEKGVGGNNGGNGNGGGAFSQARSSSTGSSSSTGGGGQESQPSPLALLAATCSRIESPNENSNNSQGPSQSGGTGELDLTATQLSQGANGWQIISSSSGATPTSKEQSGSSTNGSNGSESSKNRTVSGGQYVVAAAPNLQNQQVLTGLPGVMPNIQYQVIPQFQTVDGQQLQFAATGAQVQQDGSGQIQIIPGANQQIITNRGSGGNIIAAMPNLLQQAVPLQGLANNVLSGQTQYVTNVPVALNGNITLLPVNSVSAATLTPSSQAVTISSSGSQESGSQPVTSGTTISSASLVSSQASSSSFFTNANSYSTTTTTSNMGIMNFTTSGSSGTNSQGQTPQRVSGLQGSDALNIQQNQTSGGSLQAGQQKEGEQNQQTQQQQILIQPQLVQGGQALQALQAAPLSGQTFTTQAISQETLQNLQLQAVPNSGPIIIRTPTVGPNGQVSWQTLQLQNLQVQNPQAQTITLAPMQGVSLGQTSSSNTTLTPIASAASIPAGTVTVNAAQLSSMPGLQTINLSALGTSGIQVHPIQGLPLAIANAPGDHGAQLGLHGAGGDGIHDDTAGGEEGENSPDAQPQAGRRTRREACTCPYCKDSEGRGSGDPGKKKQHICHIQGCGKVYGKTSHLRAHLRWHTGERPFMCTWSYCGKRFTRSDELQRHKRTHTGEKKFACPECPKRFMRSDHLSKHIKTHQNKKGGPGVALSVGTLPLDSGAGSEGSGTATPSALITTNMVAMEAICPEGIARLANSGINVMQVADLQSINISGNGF

For orientation: AC50 means the midpoint of the concentration-response curve, whichever way the signal moves. On to `CCOC(=O)c1ccccc1C(=C1C=C(Br)C(=O)C(Br)=C1)c1cc(Br)c(O)c(Br)c1`, for which the AC50 is 62.5 µM (active) in assay [1]; 28.8 µM (active) in [3]; 35.8 µM (active) in [6]; 20.6 µM (active) in assay [8]; 26.2 µM (active) in assay [9]; 39.3 µM (active) in [10]. The AC50 in [12] is 19.8 µM (active); in assay [15], 20.7 µM (active); in assay [19], 24.8 µM (active). The compound was classed as inactive in assay [2], in assay [4], in assay [5], in assay [7], in assay [11] and in assay [13]. The compound was classed as inactive in assay [14], in [16], in assay [17] and in [18].

For `CC(C)(C)C(=O)C=Cc1ccc(Cl)cc1`, the concentration at half-maximal activity (AC50) in assay [1] is 10 µM (active); in assay [3] it was 24.9 µM (active); in [4] it was 132 µM (active); in [5], 148 µM (active); in [6], 26.3 µM (active); in assay [7], 23.6 µM (active). In addition, the half-maximal activity concentration (AC50) in [8] is 34.3 µM (active); in assay [9], 34 µM (active); in assay [10] it was 36.8 µM (active); in assay [11], 5.18 µM (active); in [14] it was 25.1 µM (active); in assay [15], 27.3 µM (active). The half-maximal activity concentration (AC50) is 164 µM (active) in assay [17], 78.2 µM (active) in [18] and 53.8 µM (active) in [19]. The outcome in [2], in [20], in assay [13] and in [16] was inactive.

On to `C=CCOc1c(Br)cc(Br)cc1Br`, for which the call in assay [1], in assay [2], in assay [3], in [4], in assay [5] and in assay [6] was inactive. In addition, the compound was called inactive in assay [7], in assay [8], in assay [9], in assay [20], in [10] and in assay [13]. Besides, the compound was called inactive in assay [14], in [15], in assay [16], in [17], in [18] and in [19]. Also, the AC50 in assay [11] was 12.7 µM (active).

The record behind these values is PubChem BioAssay (EPA / NIEHS).
